Screens: PubChem, National Center for Advancing Translational Sciences (NCATS)
The list is not random: actives were taken first. Their share in the collection is about 0.93%.
GLP1R cytotox: cytotoxic in the GLP-1 receptor inverse agonist counter-screen; HEK293 cAMP-luciferase reporter cells, luminescence, 24 h; Potency, µM (series often up to 38.3 µM), usual class: inhibitors; actives 0.13% (n = 410,000); AID 624418;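 also: loss of luciferase light is scored as toxicity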
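MLSMR compounds, 24 hr on cells at 37 deg C/5% CO2; luminescence after luciferase reagent (12 min RT). Inhibition counted as the undesired cytotoxic outcome.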
TRHR enhancer-1: allosteric enhancers of human TRH receptor; TRHR cells, fluo-8 calcium fluorescence, EC20 TRH enhancement; enhancement, % at 2 µM; actives 0.66% (n = 360,000); AID 493056; in the data active = enhancement above about 30%
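TRHR-expressing cells loaded with fluo-8 calcium dye were read kinetically (ex 480/em 530) during compound addition, then stimulated with an EC20 of TRH (10 nM final). Enhancement of the Gq-mediated intracellular calcium response was scored.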
TRPML1 blocker: blocks the human TRPML1 channel; actives 0.02% (n = 390,000); AID 624415; TRPML1-inducible cells, Ca2+ dye fluorescence, FDSS; active compounds read low; inhibition of EC80 agonist-evoked calcium signal; Q9GZU1; activity change, negative = inhibition, % (test concentration not listed); in the data active = activity change below about -50%; inconclusive = between about -30% and that limit;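 also: stimulus is agonist 54-4 at its EC80 concentration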
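TRPML1-DL cells, Tet-induced overnight (~16 h, 37 °C) at 1,500 cells/well, were loaded with Ca8 no-wash dye plus quencher for 45-90 min at room temperature. Compounds were pinned during FDSS kinetic reading; agonist 54-4 at EC80 (4 uM final) then added.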
TRHR agonist-1: agonists of human TRH receptor; TRHR cells, calcium flux fluo-8, FDSS agonist mode; activation, % at 2 µM; actives 0.18% (n = 360,000); AID 493084; in the data active = activation above about 30%
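TRHR-expressing cells, plated overnight in medium with 10% serum, were loaded with fluo-8 calcium dye at room temperature. After a 10 s baseline, library compound was pin-added and calcium release was recorded kinetically (ex 480/em 530) as agonist response.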
TRPML1 agonist: agonists of human TRPML1 channel. Q9GZU1. TRPML1-expressing cells, Ca2+ dye fluorescence, FDSS. activation, % (no concentration beside the values). actives 0.12% (n = 410,000); in the data active = activation above about 50%; inconclusive = mostly about 30% to 49%
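Tetracycline-induced TRPML1-DL cells are seeded and incubated overnight before loading with a no-wash Ca2+ dye and quencher. Agonist activity is taken from the 110 s fluorescence read following compound pin-transfer on an FDSS, before EC80 54-4 challenge.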
PTHR1 ag: activates the human parathyroid hormone receptor PTHR1 | HEK293 GP2 PTHR1 cells, GloSensor cAMP luminescence, 1 h | Potency, µM (highest dose often 115 µM), hits mostly activators | actives 0.075% (n = 410,000) | AID 743266; also: nearly all actives have a fitted effect of over 55% in size
Target sequence (Q03431 whole entry, looked up): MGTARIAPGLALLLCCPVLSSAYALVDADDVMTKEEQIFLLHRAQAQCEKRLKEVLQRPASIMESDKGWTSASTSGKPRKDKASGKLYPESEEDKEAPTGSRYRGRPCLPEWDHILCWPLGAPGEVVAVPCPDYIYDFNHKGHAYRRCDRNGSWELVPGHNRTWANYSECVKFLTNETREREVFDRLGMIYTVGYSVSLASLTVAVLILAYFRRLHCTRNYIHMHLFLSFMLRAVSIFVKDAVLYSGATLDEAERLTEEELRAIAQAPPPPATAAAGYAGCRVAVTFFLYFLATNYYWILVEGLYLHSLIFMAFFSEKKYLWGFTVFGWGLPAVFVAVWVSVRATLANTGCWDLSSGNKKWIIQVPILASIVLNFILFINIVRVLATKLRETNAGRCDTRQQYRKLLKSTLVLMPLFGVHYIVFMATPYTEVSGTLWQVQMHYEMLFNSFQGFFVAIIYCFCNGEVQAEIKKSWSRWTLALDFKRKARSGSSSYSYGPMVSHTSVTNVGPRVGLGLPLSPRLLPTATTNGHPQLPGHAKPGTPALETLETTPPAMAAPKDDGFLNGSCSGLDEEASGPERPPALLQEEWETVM
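HEK-293-derived GP2 cells expressing PTHR1 and a GloSensor cAMP reporter, 3,000/well, plated overnight, given luciferin plus IBMX (each 0.5 mM as added) for 1 h at 37 °C, then compound for 1 h at 37 °C. Luminescence was read after 15 min at room temperature.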
TRHR enhancer-2: human TRH receptor allosteric enhancement confirmation | shares compounds with TRHR enhancer-1 | TRH receptor cell assay, enhancer confirmation qHTS | activity change, negative = inhibition, % at 46.1 µM | 970 tested, under 10 active;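 also: compound effect scored on response to added TRH at EC20 of 10 nM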
TRHR agonist-2: confirmation of human TRH receptor agonists; actives 8% (n = 970); AID 493078; shares compounds with TRHR enhancer-1; Potency, µM (highest dose often 46.1 µM), usual class: activators; TRHR-expressing cells, agonist activation read-out; also: nearly all actives have a fitted effect of over 75% in size
Numbers stand for hits; ! = a repeat was not active. Unless noted, calls follow the shape of the dose curve; as a rule, active = well fitted curve in the direction sought with a large enough effect; inconclusive = small, poorly fitted or top-dose-only effect, or another doubt; inactive = no such curve, though single readings can be large; an effect the other way counts as inactive or inconclusive.

Cc1sc(N)nc1-c1cccc([N+](=O)[O-])c1 was read as TRPML1 agonist inactive.
`N#Cc1c(N)nc(SCC(=O)OCc2ccccc2)c(C#N)c1-c1ccco1` gave GLP1R cytotox inactive, TRHR enhancer-1 65.2, TRPML1 blocker inactive, TRHR agonist-1 inactive, TRPML1 agonist inactive, PTHR1 ag inactive, TRHR enhancer-2 inactive and TRHR agonist-2 inactive.
Screening CC1CCCC(NC(=O)C2c3ccccc3C(=O)N2Cc2cccs2)C1C (centres undefined) returned GLP1R cytotox inactive, TRHR enhancer-1 44.2, TRPML1 blocker inactive, TRHR agonist-1 inactive, TRPML1 agonist inactive, PTHR1 ag inactive, TRHR enhancer-2 inactive and TRHR agonist-2 inactive.
For CCCN1C(=O)/C(=C/c2c(NCCCOCC)nc3c(C)cccn3c2=O)SC1=S the results were GLP1R cytotox inactive, TRHR enhancer-1 inactive, TRPML1 blocker inactive, TRHR agonist-1 inactive, TRPML1 agonist inactive and PTHR1 ag inactive.
`CCn1c(N)nc2c1c(=O)n(C)c(=O)n2C` gave GLP1R cytotox inactive, TRHR enhancer-1 44, TRPML1 blocker inactive, TRHR agonist-1 inactive, TRPML1 agonist inactive, PTHR1 ag inactive, TRHR enhancer-2 inactive and TRHR agonist-2 inactive.
Screening Cn1c(C(=O)N2CCC(C(N)=O)CC2)cc2cc(Cl)ccc21 returned GLP1R cytotox inactive, TRHR enhancer-1 57, TRPML1 blocker inactive, TRHR agonist-1 inactive, TRPML1 agonist inactive, PTHR1 ag inactive, TRHR enhancer-2 inactive and TRHR agonist-2 inactive.
Screening COc1ccc(C(CNC(=O)c2ccc(Cl)c(NC(=O)c3cccs3)c2)N2CCCC2)cc1 (centres undefined) returned GLP1R cytotox inactive, TRHR enhancer-1 60, TRPML1 blocker inactive, TRHR agonist-1 inactive, TRPML1 agonist inactive, PTHR1 ag inactive, TRHR enhancer-2 inactive and TRHR agonist-2 inactive.
`CN1CCN(C2CCCCC2NS(=O)(=O)c2ccc(Cl)cc2)CC1` (centres undefined) gave GLP1R cytotox inactive, TRHR enhancer-1 inactive, TRPML1 blocker inactive, TRHR agonist-1 inactive, TRPML1 agonist inactive and PTHR1 ag inactive.
`COc1cccc(NC(=O)CCN2CCOCC2)c1` gave GLP1R cytotox inactive, TRHR enhancer-1 62, TRPML1 blocker inactive, TRHR agonist-1 inactive, TRPML1 agonist inactive, PTHR1 ag inactive, TRHR enhancer-2 inactive and TRHR agonist-2 inactive.
CCC(C)NCC(O)(c1ccc(Cl)cc1)c1ccc(Cl)cc1 (centres undefined) was read as GLP1R cytotox inconclusive, TRHR enhancer-1 50, TRPML1 blocker inactive, TRHR agonist-1 inactive, TRPML1 agonist inactive, PTHR1 ag inactive, TRHR enhancer-2 inactive and TRHR agonist-2 inconclusive.
Screening O=C(CSc1nc2ccccc2s1)N1c2ccccc2Sc2ccc(C(F)(F)F)cc21 returned GLP1R cytotox inactive, TRHR enhancer-1 58, TRPML1 blocker inactive, TRHR agonist-1 inactive, TRPML1 agonist inactive, PTHR1 ag inactive, TRHR enhancer-2 inactive and TRHR agonist-2 inactive.
For CCC(C(=O)N1CC2(C)CC1CC(C)(C)C2)N1C(=O)c2ccccc2C1=O (centres undefined) the results were GLP1R cytotox inactive, TRHR enhancer-1 inactive, TRPML1 blocker inactive, TRHR agonist-1 inactive, TRPML1 agonist inactive and PTHR1 ag inactive.
COc1cccc(C2c3[nH]c4ccccc4c3CCN2Cc2cnn(C)c2)c1 (centres undefined) was read as GLP1R cytotox inactive, TRHR enhancer-1 61, TRPML1 blocker inactive, TRHR agonist-1 inactive, TRPML1 agonist inactive, PTHR1 ag inactive, TRHR enhancer-2 inactive and TRHR agonist-2 inconclusive.
Screening Cc1cc(C)n(CC(C)Nc2nc3nonc3nc2N2CCCCC2)n1 (centres undefined) returned GLP1R cytotox inactive, TRHR enhancer-1 inactive, TRPML1 blocker inactive, TRHR agonist-1 inactive, TRPML1 agonist inactive and PTHR1 ag inactive.
For Oc1c(C=C2N=c3ccccc3=N2)sc(=S)n1C1CCCCC1 the results were GLP1R cytotox inactive, TRHR enhancer-1 41!, TRPML1 blocker inactive, TRHR agonist-1 inactive, TRPML1 agonist inactive, PTHR1 ag inactive, TRHR enhancer-2 inactive and TRHR agonist-2 inactive.
`O=[N+]([O-])c1ccc(O/N=[N+](\[O-])N2CCN(c3ccccc3)CC2)c([N+](=O)[O-])c1` gave TRPML1 blocker inactive and TRPML1 agonist inactive.
CCC(C)N1CC(=O)N2C(c3ccc(OC)cc3OC)c3[nH]c4ccccc4c3C[C@H]2C1=O (some centres undefined) was read as GLP1R cytotox inactive, TRHR enhancer-1 75.0, TRPML1 blocker inactive, TRHR agonist-1 inactive, TRPML1 agonist inactive, PTHR1 ag inactive, TRHR enhancer-2 inactive and TRHR agonist-2 inactive.
C/C(=N\NC(=O)c1cc2ccccc2cc1O)c1cc2ccccc2o1 was read as GLP1R cytotox inactive, TRHR enhancer-1 inactive, TRPML1 blocker inactive, TRHR agonist-1 inactive, TRPML1 agonist inactive and PTHR1 ag inactive.
For CC1=Nc2ccccc2/C1=C/c1sc(=S)n(-c2cccc(C(=O)O)c2)c1O the results were GLP1R cytotox inactive, TRHR enhancer-1 inactive, TRPML1 blocker inactive, TRHR agonist-1 inactive, TRPML1 agonist inactive, PTHR1 ag inactive, TRHR enhancer-2 inactive and TRHR agonist-2 21µM.
For COc1ccc(O)c(C(=O)c2coc(=N)c(C(=O)Nc3ccc(SC(F)F)cc3)c2)c1 the results were GLP1R cytotox inactive, TRHR enhancer-1 inactive, TRPML1 blocker inactive, TRHR agonist-1 inactive, TRPML1 agonist inactive, PTHR1 ag inactive, TRHR enhancer-2 inactive and TRHR agonist-2 inconclusive.
COc1ccc(CN2CC[C@H]3C=CC[C@@H](C(=O)N4CCN(c5ccccc5)CC4)[C@H]3C2=O)cc1OC was read as TRPML1 agonist inactive.
`Cc1ccc(S(=O)(=O)Nc2nc3ccc(S(C)(=O)=O)cc3s2)cc1` gave GLP1R cytotox inactive, TRHR enhancer-1 inactive, TRPML1 blocker inactive, TRHR agonist-1 inactive, TRPML1 agonist inactive and PTHR1 ag inactive.
Screening CCOC(=O)c1cc(C)sc1NC(=O)CSC1=NCCS1 returned GLP1R cytotox inactive, TRHR enhancer-1 56, TRPML1 blocker inactive, TRHR agonist-1 inactive, TRPML1 agonist inactive, PTHR1 ag inactive, TRHR enhancer-2 inactive and TRHR agonist-2 inactive.
COCC1CCN(Cc2nc(-c3ccc4c(c3)OCO4)no2)C1 (centres undefined) was read as GLP1R cytotox inactive, TRHR enhancer-1 inactive, TRPML1 blocker inactive, TRHR agonist-1 inactive, TRPML1 agonist inactive and PTHR1 ag inactive.
CCOCCCNC(=O)c1c(NC(=O)c2nc(SCC)ncc2Cl)sc2c1CCCC2 was read as TRPML1 agonist inactive.
Screening COc1cc(/C=C(/C#N)C(=O)NC(C)c2ccccc2)cc(OC)c1O (centres undefined) returned GLP1R cytotox inactive, TRHR enhancer-1 inactive, TRPML1 blocker inactive, TRHR agonist-1 118, TRPML1 agonist inactive, PTHR1 ag inactive, TRHR enhancer-2 inactive and TRHR agonist-2 21µM.
`CCOc1ccc(NC(=O)Nc2nc3ccc(S(C)(=O)=O)cc3s2)cc1` gave GLP1R cytotox inactive, TRHR enhancer-1 58, TRPML1 blocker inactive, TRHR agonist-1 inactive, TRPML1 agonist inactive, PTHR1 ag inactive, TRHR enhancer-2 inactive and TRHR agonist-2 inactive.
CCOc1ccc2c(ccc(/C=C/c3cc(C)c4cccnc4c3O)[n+]2C)c1 was read as GLP1R cytotox 11.2µM, TRPML1 blocker inactive, TRPML1 agonist inactive and PTHR1 ag inactive.
